In PubChem BioAssay:
The source made the active and inactive calls.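 Rule for the calls, unless noted: active = inhibition at or above 50% at 10 µM; inactive = inhibition below 50%.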

Columns and labels:
[1] = inhibitors of TNFa-induced NFkB p65 translocation, primary screen, imaging, HUVEC, MLSMR starter and 10KST1 sets (AID 438;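 active = inhibition above 20% together with a positive visual image hit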;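 note: compound added about 3h40 before a 20 min TNFalpha stimulation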;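 for inhibition: signal is the nuclear over cytoplasmic p65 intensity ratio per well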); details: HUVEC TNFa-induced p65 nuclear translocation; cell count: measured here: nuclei count (cytotoxicity indicator), at 2.08 µM; inhibition: at 2 µM, stronger effect = higher value, 0% TNFa-plus-vehicle, 100% no-TNFa wells
[2] = reduction of polyQ htt aggregates in cells – imaging, exon1htt(103Q)mCFP cells, high-content imaging, primary screen (AID 483;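 active = visual image review flags a hit and inhibition of aggregation exceeds 20%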;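 note: compound exposure lasted 3 days before fixation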;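 for nuclei count: percent of the per-plate median nuclei count of sample wells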); details: exon1htt(103Q)mCFP cell line, aggregate imaging, at 2 µM; inhibition of aggregation: stronger effect = higher value; nuclei count: measured here: cell count, toxicity
[3] = endothelial E-selectin expression blockers – imaging, HUVEC, immunofluorescence, MLSMR starter and 10KST1 sets, primary screen (AID 487;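 active = visually confirmed hit in the image check and inhibition above 20%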;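 for inhibition: signal is fraction of cell area covered by stained E-selectin grains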;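 for nuclei count: 100% = median nuclei count of all wells on the same plate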); details: HUVEC TNFalpha-induced E-selectin immunofluorescence imaging, at 2 µM; inhibition: stronger effect = higher value; nuclei count: measured here: cell number, toxicity
[4] = biological target: Voltage-gated potassium channel subunit beta-2 (Rattus norvegicus) (UniProt P62483); test: inhibitors of rat Kvbeta2 reductase activity – biochemical, NADPH fluorescence, primary screen (AID 622;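 active = fluorescence slope higher than the sample average by over 3 SD, cut at about -0.22 in these data, passing the limit was not always enough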;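 note: slope of raw intensity against log time taken from 70 to 1610 s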); details: recombinant KvBeta, 4-cyanobenzaldehyde reduction, at 10 µM, stronger effect = higher value
[5] = biological target: Voltage-gated potassium channel subunit beta-2 (Rattus norvegicus) (UniProt P62483); test: enhancers of rat Kvbeta2 NADPH turnover – biochemical, NADPH fluorescence, primary screen (AID 623;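 active = NADPH fluorescence slope more negative than the mean of all samples by about 3 SD, 99.7% confidence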;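 note: fluorescence intensity change per second fitted from 20 to 320 s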); details: Recombinant KvBeta, NADPH fluorescence decrease slope, 10 min; at 10 µM; stronger effect = lower value
[6] = biological target: Alpha-2C adrenergic receptor (Homo sapiens) (UniProt P18825); test: compounds altering alpha2C-coupled GIRK flux – cell-based, HEK293 alpha2C/GIRK1/2, thallium flux, primary screen (AID 624;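 active = fluorescence slope after compound addition differing from the mean of all screened samples at 99.7% confidence, in either direction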;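 note: slope of fluorescence ratio to pre-addition baseline per second over 15 to 24 s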); details: thallium flux BTC fluorescence, at 10 µM, actives lie on both sides
[7] = blockers of RIG-like receptor reporter activation – cell-based, Sendai virus stimulus, luciferase, 10K MLSCN set, TLR/RLR signaling modifier project, primary screen (AID 602276); details: HEK293 RL24 IRF3 luciferase reporter, at 10 µM, stronger effect = higher value;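 note: firefly luciferase from ISG56 promoter only with Renilla not read in this screen; 0% = Sendai virus plus DMSO and 100% = medium plus DMSO without virus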
[8] = TLR3 IRF3 reporter activation blockers – cell-based, poly I:C stimulus, luciferase, 10K MLSCN set, primary screen (AID 602277;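 active = inhibition of the reporter signal at or above 50%; inactive = inhibition below 50%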); details: HEK293-TLR3 RL24 IRF3 luciferase reporter, at 10 µM, stronger effect = higher value

Voltage-gated potassium channel subunit beta-2 (Rattus norvegicus), sequence (P62483 whole entry, looked up): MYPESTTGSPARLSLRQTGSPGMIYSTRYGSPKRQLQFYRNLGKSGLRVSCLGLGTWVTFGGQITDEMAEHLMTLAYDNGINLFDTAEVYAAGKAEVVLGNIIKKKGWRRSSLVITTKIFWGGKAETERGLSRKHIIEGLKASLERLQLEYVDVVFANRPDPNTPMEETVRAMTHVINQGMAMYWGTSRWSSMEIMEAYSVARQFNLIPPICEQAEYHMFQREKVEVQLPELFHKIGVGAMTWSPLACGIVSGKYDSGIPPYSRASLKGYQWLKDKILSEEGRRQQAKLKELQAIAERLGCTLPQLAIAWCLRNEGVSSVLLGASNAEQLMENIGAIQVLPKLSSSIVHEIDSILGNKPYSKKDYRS
Alpha-2C adrenergic receptor (Homo sapiens), sequence (P18825 whole entry, looked up): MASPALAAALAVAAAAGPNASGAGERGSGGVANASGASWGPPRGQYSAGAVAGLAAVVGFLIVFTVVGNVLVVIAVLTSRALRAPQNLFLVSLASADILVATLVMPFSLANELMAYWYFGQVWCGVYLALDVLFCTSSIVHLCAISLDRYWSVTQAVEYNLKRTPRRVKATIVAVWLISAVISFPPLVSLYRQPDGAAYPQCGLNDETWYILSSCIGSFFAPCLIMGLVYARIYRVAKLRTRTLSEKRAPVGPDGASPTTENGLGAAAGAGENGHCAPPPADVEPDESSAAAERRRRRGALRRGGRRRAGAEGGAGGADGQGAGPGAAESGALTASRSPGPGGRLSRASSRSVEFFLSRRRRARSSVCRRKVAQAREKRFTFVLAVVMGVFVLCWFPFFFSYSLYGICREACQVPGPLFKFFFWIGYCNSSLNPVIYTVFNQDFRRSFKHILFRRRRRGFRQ

Row | SMILES | cell count [1] | inhibition [1] | inhibition of aggregation [2] | nuclei count [2] [%] | inhibition [3] | nuclei count [3] [%] | fluorescence slope [4] | NADPH fluorescence slope [5] | slope [6] | inhibition [7] | inhibition [8]
1 | COc1cccc(C2C(C(=O)c3ccc(C)o3)=C(O)C(=O)N2CCCN(C)C)c1 (centres undefined) | 239 | -10.9% (inactive) | 45.3% (active) | 83.9 | -110% (inactive) | 111 | -0.592 (inactive) | -5.1e-05 (inactive) | 0.00639 (inactive) | 10.4% (inactive) | 15.6% (inactive)
2 | Cc1ccc(S(=O)(=O)N2CCC(C(=O)N3CCC[C@H]3C(=O)NCc3ccccc3)CC2)cc1 | 340 | 3.6% (inactive) | -6.4% (inactive) | 108 | -35% (inactive) | 133 | -0.453 (inactive) | 8.3e-05 (inactive) | 0.00735 (inactive) | 13.5% (inactive) | 23.1% (inactive)
3 | Cc1ccc(C(C(=O)NC2CCCCC2)N2CCOCC2)cc1 (centres undefined) | 674 | -5.2% (inactive) | -13% (inactive) | 114 | -41.7% (inactive) | 125 | -0.468 (inactive) | -0.000297 (inactive) | 0.00526 (inactive) | -0.432% (inactive) | 15.1% (inactive)
4 | CCOc1ccc(-c2nnc3sc(-c4c(OC)cccc4OC)nn23)cc1 | 434 | 2.8% (inactive) | 0.4% (inactive) | 102 | -65.6% (inactive) | 111 | -0.609 (inactive) | -3.7e-05 (inactive) | 0.00506 (inactive) | 10.1% (inactive) | 3.17% (inactive)
5 | O=C(CSc1nc(-c2ccco2)cc(C(F)(F)F)n1)NCCCn1ccnc1 | 674 | -1.9% (inactive) | 2.9% (inactive) | 119 | -43.1% (inactive) | 113 | -0.537 (inactive) | 2.4e-05 (inactive) | 0.0076 (inactive) | -4.59% (inactive) | 13.6% (inactive)
6 | O=S(=O)(Nc1cccnc1)c1cc(Cl)ccc1Cl | 395 | 2.5% (inactive) | 6.1% (inactive) | 99.9 | 26.2% (inactive) | 115 | -0.286 (inactive) | 2e-06 (inactive) | 0.00524 (inactive) | 23.6% (inactive) | 7.22% (inactive)
7 | O=c1c2[nH]c3ccccc3c2ncn1CCCn1ccnc1 | 717 | -0.2% (inactive) | -4.9% (inactive) | 99.9 | -21.4% (inactive) | 111 | -0.42 (inactive) | 3.1e-06 (inactive) | 0.00409 (inactive) | 26.3% (inactive) | 50.7% (active)
8 | CCCCc1n[nH]c2c1C(=O)CC(C)(C)C2 | 712 | -28.4% (inactive) | 3.8% (inactive) | 113 | -75.3% (inactive) | 120 | -0.449 (inactive) | -4.7e-05 (inactive) | 0.00506 (inactive) | 3.68% (inactive) | 19.2% (inactive)
9 | CCOC(=O)c1[nH]c(C)c(C(=O)Nc2ccc(Cl)cc2)c1C | 709 | -1.6% (inactive) | -32.6% (inactive) | 89.1 | -32% (inactive) | 114 | -0.591 (inactive) | 2.4e-05 (inactive) | 0.00669 (inactive) | 6.23% (inactive) | -11% (inactive)
10 | CCc1nc(C)c(C#N)c2cc(OC)c(OC)cc12 | 387 | -1.1% (inactive) | -2.1% (inactive) | 79.3 | -7.1% (inactive) | 97.7 | -0.446 (inactive) | -7.7e-05 (inactive) | 0.00607 (inactive) | 15.2% (inactive) | 21.3% (inactive)
11 | CCS(=O)(=O)N1CCCC(C(=O)NCc2ccccc2Cl)C1 (centres undefined) | 257 | -1.9% (inactive) | -1.1% (inactive) | 107 | -15.6% (inactive) | 112 | -0.608 (inactive) | -1.9e-05 (inactive) | 0.00474 (inactive) | 3.16% (inactive) | -6.49% (inactive)
12 | O=C1NC(c2cccnc2)C(C(=O)c2cccs2)C(O)(C(F)(F)F)N1 (centres undefined) | 506 | -0.3% (inactive) | 5% (inactive) | 104 | 40.4% (inactive) | 119 | -0.363 (inactive) | -3.5e-05 (inactive) | 0.00436 (inactive) | -6.6% (inactive) | -5.31% (inactive)
13 | O=C(O)c1ccc(-c2ccc(O)c(F)c2)cc1 | 677 | 1.3% (inactive) | 11% (inactive) | 89.9 | -11.2% (inactive) | 104 | -0.59 (inactive) | -4.3e-05 (inactive) | 0.0076 (inactive) | -3.64% (inactive) | 17.3% (inactive)
14 | CCCCCn1c(CCNC(=O)CCC)nc2ccccc21 | 635 | 3.4% (inactive) | -4.9% (inactive) | 55 | -30.5% (inactive) | 104 | -0.552 (inactive) | -4.5e-05 (inactive) | 0.00652 (inactive) | 10.2% (inactive) | 40.2% (inactive)
